Experimental data from the supplement of paper PMC11732987, “Enantioselective OTUD7B fragment discovery through chemoproteomics screening and high-throughput optimisation” (Communications Chemistry, 2025).

Legend:
Assay in all cases: log2 ratio of Biotin-Ahx-Ub-VS probe labelling (fragment/DMSO); higher = less target engagement (more negative = stronger competition), active = hit call of the paper (q ≤ 0.05, log2 ratio ≤ -1)
Details in all cases: compound concentration: 200 uM; treatment time: 3 h
USP42 = target: T1, USP42 (UniProt Q9H9J4)
T1 sequence (whole entry): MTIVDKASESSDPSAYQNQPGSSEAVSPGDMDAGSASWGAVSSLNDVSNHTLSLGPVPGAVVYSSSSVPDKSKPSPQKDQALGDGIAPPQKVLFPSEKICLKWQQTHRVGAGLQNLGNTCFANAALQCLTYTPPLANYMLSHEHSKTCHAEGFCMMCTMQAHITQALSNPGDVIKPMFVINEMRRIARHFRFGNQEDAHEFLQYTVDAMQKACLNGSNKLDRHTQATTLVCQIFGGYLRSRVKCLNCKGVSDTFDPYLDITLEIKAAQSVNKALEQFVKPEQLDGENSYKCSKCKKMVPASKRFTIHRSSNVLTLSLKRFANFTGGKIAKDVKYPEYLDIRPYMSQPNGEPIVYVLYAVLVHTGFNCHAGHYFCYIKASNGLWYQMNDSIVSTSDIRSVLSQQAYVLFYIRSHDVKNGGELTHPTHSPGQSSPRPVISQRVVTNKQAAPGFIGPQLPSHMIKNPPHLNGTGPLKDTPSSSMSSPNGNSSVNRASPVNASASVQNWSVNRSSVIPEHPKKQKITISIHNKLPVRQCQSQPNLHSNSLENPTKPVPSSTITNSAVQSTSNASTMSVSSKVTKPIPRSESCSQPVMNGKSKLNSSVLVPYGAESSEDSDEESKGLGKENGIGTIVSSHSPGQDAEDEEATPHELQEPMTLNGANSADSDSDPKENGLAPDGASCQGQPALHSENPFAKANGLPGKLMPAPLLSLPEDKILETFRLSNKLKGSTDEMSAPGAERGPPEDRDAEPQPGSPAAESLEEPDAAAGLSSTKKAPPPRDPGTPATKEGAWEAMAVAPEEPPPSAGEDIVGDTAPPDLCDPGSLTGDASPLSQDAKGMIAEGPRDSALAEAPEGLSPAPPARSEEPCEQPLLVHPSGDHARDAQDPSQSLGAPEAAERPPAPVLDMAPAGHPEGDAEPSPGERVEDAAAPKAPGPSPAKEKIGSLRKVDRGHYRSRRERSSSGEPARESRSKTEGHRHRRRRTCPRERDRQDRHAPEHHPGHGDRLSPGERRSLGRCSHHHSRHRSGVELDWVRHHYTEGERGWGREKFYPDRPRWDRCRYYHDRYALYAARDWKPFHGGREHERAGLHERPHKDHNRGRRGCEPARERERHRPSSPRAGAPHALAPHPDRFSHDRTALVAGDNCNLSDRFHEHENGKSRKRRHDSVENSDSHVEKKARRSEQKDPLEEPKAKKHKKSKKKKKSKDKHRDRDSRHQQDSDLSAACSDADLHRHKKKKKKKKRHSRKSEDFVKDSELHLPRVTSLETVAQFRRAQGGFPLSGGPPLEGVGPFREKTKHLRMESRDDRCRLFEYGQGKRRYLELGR
Procedure, shortened: (§1)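 Using Biotin-Ahx-Ub-VS at 0.5 µM final for 1 h, DUBs were labelled in HEK293T lysate (495 µg per sample) that had first been treated in triplicate with fragment at 200 µM or vehicle for 3 h. NeutrAvidin enrichment, LysC and trypsin digestion and diaPASEF LC-MS/MS followed. Spectronaut label-free quantities were global-median-normalised. Values are average log2 fragment/vehicle ratios by unpaired t-test, using proteins with ≥2 unique peptides.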

USP46 = USP46 (UniProt P62068)
Procedure, shortened: as §1

USP47 = target: T2, USP47 (UniProt Q96K76)
T2 sequence (whole entry): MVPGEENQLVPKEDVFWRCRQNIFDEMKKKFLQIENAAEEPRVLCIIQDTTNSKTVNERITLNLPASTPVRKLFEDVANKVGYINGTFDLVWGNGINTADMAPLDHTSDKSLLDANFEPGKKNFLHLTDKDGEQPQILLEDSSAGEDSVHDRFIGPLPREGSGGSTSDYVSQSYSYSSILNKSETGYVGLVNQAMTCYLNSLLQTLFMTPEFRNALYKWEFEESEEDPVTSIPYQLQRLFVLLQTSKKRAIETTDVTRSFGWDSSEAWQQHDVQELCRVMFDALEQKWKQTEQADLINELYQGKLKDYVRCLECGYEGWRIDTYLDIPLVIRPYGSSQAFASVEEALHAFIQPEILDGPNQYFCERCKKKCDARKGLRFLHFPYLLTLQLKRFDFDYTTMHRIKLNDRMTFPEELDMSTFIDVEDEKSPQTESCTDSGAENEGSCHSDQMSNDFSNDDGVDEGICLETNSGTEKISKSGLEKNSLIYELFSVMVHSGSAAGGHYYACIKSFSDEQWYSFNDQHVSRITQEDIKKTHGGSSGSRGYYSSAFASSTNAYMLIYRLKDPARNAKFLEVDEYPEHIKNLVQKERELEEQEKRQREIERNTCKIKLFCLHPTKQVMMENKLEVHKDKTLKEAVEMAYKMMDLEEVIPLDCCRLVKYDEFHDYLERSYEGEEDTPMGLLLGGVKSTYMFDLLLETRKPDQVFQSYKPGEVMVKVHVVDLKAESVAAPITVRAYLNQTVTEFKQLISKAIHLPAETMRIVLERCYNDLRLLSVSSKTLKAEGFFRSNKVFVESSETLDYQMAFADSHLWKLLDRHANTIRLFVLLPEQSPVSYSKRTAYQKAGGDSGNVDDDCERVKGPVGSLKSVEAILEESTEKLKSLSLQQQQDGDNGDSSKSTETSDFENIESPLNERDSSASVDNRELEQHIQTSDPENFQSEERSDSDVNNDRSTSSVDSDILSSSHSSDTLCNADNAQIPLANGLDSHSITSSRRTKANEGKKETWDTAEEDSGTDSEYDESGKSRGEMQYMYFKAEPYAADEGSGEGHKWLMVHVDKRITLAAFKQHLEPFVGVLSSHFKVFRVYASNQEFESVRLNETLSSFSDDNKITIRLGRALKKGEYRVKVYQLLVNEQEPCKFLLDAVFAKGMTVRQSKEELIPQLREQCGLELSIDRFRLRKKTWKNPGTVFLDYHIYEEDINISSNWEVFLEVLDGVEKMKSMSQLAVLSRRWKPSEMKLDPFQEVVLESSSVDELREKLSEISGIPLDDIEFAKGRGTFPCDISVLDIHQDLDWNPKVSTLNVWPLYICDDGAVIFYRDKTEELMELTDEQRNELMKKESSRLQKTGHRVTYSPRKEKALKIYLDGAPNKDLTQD
Procedure, shortened: as §1

USP48 = target: T3, USP48 (UniProt Q86UV5)
T3 sequence (whole entry): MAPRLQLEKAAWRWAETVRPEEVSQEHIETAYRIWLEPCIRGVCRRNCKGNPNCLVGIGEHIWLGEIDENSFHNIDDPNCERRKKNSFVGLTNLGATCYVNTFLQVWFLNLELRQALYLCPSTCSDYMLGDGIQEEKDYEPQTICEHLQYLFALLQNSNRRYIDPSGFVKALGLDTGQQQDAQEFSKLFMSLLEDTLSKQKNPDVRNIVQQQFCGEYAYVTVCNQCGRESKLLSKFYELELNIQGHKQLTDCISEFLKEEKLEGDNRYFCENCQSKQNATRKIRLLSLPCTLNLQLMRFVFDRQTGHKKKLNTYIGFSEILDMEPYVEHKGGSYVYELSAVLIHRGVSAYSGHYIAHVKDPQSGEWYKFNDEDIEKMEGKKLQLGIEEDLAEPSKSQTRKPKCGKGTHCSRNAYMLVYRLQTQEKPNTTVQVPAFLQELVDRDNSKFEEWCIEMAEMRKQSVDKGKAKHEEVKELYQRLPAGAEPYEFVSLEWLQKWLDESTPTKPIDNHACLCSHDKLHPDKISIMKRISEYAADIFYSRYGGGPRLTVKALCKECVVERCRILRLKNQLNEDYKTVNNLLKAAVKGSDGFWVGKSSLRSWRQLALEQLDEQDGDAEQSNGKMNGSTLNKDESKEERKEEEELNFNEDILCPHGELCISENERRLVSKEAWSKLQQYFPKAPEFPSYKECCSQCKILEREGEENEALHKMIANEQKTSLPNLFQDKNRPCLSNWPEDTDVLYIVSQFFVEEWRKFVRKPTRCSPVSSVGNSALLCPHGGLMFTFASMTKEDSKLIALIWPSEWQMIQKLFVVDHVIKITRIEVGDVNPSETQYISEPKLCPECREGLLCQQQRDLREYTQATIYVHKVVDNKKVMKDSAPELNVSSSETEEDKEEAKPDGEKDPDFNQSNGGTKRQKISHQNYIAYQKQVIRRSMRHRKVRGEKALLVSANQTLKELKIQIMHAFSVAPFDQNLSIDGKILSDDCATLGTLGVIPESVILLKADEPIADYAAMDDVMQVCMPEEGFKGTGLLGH
Procedure, shortened: as §1

USP5 = target: T4, USP5 (UniProt P45974)
T4 sequence (whole entry): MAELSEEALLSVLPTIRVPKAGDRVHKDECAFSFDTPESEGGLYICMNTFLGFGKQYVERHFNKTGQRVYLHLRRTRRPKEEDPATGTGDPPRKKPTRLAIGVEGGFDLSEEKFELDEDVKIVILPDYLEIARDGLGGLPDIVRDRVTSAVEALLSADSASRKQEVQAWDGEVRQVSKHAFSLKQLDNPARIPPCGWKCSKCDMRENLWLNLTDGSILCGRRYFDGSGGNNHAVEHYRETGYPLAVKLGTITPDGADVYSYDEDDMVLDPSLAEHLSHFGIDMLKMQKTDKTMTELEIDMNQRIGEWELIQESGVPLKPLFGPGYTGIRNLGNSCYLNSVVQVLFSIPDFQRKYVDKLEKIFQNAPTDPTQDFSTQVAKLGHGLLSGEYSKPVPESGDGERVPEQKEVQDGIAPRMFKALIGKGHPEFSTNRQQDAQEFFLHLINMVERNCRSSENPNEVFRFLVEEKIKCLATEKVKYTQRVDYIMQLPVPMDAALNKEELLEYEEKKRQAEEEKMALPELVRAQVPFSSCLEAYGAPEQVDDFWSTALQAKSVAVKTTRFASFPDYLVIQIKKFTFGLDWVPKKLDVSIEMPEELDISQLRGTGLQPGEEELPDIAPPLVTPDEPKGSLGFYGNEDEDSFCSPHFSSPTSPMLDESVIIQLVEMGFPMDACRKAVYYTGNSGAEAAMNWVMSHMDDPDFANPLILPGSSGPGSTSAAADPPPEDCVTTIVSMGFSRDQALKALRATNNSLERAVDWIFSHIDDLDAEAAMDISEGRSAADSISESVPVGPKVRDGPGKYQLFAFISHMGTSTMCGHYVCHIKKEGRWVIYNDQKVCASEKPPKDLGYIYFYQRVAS
Procedure, shortened: as §1

USP54 = USP54 (UniProt Q70EL1)
Procedure, shortened: as §1

USP7 = USP7 (UniProt Q93009)
Procedure, shortened: as §1

USP8 = target: T5, USP8 (UniProt P40818)
T5 sequence (whole entry): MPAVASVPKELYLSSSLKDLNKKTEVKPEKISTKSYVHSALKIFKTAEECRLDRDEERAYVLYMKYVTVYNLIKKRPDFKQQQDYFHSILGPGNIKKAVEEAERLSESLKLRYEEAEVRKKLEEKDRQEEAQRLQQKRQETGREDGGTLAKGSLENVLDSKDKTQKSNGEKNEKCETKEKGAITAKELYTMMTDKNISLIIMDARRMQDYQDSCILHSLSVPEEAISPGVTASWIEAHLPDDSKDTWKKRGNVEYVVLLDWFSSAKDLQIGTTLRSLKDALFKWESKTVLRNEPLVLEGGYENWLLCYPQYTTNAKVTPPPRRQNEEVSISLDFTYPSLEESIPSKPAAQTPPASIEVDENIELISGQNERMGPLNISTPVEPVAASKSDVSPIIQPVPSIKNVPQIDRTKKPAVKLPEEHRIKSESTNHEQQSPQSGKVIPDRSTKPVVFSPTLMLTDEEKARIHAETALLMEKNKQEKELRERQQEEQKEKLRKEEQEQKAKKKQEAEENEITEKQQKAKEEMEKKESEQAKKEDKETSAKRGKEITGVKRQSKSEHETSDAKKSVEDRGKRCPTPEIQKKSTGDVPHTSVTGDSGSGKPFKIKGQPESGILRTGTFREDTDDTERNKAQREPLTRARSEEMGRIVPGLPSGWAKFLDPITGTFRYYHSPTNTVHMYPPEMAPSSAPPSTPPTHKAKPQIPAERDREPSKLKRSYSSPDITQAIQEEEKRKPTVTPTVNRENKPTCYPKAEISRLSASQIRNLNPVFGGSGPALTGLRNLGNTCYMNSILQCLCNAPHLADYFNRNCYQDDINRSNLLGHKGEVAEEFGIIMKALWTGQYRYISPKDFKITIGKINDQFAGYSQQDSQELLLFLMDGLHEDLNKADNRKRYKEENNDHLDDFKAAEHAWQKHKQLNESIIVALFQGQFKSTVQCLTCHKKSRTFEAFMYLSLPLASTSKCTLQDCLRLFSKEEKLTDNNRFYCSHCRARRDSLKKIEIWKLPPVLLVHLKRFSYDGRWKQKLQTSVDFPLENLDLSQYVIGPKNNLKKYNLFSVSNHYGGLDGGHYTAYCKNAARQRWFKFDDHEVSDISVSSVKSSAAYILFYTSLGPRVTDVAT
Procedure, shortened: as §1

Measured: log2 ratio of Biotin-Ahx-Ub-VS probe labelling

USP46, sequence (P62068 whole entry): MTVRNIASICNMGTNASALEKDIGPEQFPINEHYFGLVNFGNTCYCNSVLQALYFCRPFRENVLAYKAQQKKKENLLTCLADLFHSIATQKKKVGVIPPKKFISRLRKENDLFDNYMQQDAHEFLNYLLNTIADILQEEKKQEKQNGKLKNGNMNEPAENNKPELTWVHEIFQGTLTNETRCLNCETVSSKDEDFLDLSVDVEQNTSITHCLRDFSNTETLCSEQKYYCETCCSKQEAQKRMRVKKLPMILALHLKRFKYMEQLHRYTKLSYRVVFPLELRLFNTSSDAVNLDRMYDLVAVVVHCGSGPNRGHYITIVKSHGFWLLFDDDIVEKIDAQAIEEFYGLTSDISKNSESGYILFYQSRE
USP7, sequence (Q93009 whole entry, looked up): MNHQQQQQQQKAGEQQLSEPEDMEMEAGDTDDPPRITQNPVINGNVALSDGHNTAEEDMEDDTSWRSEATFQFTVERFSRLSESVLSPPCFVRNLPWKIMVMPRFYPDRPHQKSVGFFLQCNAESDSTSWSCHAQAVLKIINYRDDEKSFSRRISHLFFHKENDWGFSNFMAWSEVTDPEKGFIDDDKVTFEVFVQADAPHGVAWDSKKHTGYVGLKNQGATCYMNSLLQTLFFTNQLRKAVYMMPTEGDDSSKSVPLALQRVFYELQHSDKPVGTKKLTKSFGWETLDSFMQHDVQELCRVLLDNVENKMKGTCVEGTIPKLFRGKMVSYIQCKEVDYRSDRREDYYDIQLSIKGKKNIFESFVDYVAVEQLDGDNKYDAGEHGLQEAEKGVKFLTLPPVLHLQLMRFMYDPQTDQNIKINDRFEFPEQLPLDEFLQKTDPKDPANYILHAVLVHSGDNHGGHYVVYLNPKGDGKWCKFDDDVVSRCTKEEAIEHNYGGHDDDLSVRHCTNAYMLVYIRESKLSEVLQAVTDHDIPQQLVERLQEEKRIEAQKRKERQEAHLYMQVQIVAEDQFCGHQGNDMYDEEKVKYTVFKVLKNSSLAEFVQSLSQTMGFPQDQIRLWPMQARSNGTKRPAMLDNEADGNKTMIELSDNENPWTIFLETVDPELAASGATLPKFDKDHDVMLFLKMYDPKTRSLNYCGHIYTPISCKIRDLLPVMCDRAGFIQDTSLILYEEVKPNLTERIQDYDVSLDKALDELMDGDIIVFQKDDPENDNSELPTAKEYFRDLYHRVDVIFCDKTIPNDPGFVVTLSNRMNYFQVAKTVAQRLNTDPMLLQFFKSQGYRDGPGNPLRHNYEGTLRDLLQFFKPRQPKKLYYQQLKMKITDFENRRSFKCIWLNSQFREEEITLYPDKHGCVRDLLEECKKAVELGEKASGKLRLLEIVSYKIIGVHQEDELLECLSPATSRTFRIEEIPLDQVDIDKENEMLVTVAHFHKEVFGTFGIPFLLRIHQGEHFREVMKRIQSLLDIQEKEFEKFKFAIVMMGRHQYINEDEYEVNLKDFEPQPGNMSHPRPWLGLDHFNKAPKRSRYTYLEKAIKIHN
USP54, sequence (Q70EL1 whole entry): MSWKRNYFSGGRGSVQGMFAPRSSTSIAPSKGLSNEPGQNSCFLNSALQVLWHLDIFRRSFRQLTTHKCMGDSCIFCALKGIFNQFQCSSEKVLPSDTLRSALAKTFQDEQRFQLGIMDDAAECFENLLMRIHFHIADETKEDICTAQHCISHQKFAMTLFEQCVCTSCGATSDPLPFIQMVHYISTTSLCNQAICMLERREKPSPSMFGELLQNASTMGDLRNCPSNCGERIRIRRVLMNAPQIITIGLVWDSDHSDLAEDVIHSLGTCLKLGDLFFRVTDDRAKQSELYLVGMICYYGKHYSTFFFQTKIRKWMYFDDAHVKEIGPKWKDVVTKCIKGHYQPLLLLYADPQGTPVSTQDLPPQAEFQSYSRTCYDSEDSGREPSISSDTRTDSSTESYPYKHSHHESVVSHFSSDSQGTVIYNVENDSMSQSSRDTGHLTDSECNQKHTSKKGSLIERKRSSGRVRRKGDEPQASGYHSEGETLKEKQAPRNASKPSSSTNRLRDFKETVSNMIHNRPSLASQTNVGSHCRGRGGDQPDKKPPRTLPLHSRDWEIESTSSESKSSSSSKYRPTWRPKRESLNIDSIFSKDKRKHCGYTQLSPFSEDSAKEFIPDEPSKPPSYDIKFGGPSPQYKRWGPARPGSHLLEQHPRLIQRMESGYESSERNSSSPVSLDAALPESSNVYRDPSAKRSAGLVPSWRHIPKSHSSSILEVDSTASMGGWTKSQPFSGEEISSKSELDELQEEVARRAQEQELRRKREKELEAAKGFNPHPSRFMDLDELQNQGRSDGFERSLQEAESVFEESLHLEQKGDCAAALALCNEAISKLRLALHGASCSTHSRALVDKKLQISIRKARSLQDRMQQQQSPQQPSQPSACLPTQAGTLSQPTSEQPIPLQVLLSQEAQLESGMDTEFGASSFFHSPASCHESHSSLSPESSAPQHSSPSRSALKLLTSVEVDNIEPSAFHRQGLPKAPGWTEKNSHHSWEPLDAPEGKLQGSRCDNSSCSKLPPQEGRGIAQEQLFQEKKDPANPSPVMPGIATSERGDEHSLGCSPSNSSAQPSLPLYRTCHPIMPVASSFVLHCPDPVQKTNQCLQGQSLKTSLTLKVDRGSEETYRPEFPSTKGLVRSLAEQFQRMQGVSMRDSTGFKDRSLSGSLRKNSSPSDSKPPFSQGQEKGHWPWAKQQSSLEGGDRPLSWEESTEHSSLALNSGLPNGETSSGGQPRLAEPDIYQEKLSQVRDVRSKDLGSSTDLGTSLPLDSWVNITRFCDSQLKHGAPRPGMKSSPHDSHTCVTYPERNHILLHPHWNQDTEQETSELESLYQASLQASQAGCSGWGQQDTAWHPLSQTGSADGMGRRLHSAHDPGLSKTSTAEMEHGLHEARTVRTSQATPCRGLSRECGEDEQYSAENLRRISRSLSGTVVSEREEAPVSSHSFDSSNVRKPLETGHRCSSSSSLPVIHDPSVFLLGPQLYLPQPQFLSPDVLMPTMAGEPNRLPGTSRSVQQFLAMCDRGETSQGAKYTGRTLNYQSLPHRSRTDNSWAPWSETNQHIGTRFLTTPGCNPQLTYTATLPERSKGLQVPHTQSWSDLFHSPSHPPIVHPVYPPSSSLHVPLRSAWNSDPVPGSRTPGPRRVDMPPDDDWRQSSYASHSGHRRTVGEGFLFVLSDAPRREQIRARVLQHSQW

CS(=O)(=O)N1CCCN(C(=O)CCl)CC1
inactive: USP42 -0.107 | USP46 0.169 | USP47 -0.733 | USP48 -0.507 | USP5 -0.0151 | USP54 0.239 | USP7 -0.301 | USP8 -0.323
